Activity calls are given as the source filed them. Rule for the calls: active = hit-call score of the fitted dose curve at least 0.9, where 1 is the maximum; inactive = score below 0.9.
The compounds below were run on Cyclin Dependent Kinase Inhibitor 1A (CDKN1A), CDKN1A (gene 1026) (assay: LTEA_HepaRG_CDKN1A: Life Technologies and Expression Analysis (LTEA) Assay for Cyclin Dependent Kinase Inhibitor 1A (CDKN1A) using HepaRG (AID 2283450)). Details: mRNA level, 48 h; actives raise or lower the signal.
Procedure: LTEA_HepaRG is a cell based, multiplexed-readout assay that uses HepaRG, a human liver cell line, with measurements taken at 48 hours after chemical dosing on a 96-well plate.LTEA_HepaRG_CDKN1A is one of 102 assay component(s) measured in the LTEA HepaRG cell culture assay. It is a marker of Cell proliferation, survival, death.Data from the assay component LTEA_HepaRG_CDKN1A was analyzed into 1 endpoint. This assay endpoint, LTEA_HepaRG_CDKN1A, was analyzed with bidirectional fitting relative to DMSO as the negative control and baseline of activity. Using a type of inducible reporter, measures of mRNA induction for gain or loss-of-signal activity can be used to understand regulation of transcription factor activity. To generalize the intended target to other relatable targets, this assay endpoint is annotated to the cell cycle intended target family, where the subfamily is Cell proliferation, survival, death.
A total of 1060 chemcials from the ToxCast library were tested in eight-point concentration-response experiments. Cell culture and cytotoxicity assays were conducted at Thermo Fisher Scientific's Custom Services facility (Madison, WI). A single lot of human HepaRG cells (Thermo Fisher Scientific, Frederick, MD) was used for the cell culture experiments. 96-well format collagen type I coated plates of human HepaRG cells were prepared using established methods. Briefly, cryopreserved HepaRG cells were thawed, plated at a density of approximately 100,000 cells/well in HepaRG Thaw, Plate, and General Purpose media (HPRG770, Thermo Fisher Scientific), and incubated for 48 hours. 0.5% DMSO was selected as vehicle control to balance the requisite need of DMSO in HepaRG cultures to maintain differentiation (for example, baseline metabolism, proportions of hepatocytes vs. cholangiocytes), while enabling further hepatic receptor pathway activation (for example, PXR and CAR) in response to chemical exposure. 48 hours after plating, the culture medium was replaced with HepaRG Serum-Free Incudtion Media. Cells were exposed to each test chemical in duplicate and maintained in CO2 incubators for another 48 hours. Chemical plates were thawed to room temperature and 200x concentrations of treatment groups were prepared. 8-point conentration-reponse curves were made with the highest exposure at 100 uM, followed by half-log dilutions, all in 0.5% DMSO. Each test plate contained variouse controls, induction positive controls (1mM phenobarbital), cytotoxicity positive controls ([…] aflatoxin B1), vehicle controls (0.5% DMSO), and total lysis controls (0.5% DMSO). Cell morphology images were taken using an Essen IncuCyte FLR automated microscope, with six 96-well plates imaged in about 24 minutes. Images were captured and exported and JPEG files. Spent culture media was transfered to black-well plates for the LDH assay, and remaining media was sorted at -80 C for later use. Cells were treated with RLT buffer and frozen until shipped for gene expression analysis. Total RNA was isolated from the cell suspension in 75 uL of Buffer RLT (Qiagen, Germantown, MD 20874) by Quintiles/Expression Analysis (Durham, NC) using a custom isolation procedure. Total RNA from each plate well was transferred to a preamplification plate. Fluidigm's 96.96 Dynamic ArrayTM (Fluidigm, Amsterdam, the Netherlands) technology was used for gene expression analyses by quantitative reverse transcription polymerase chain reaction (qRT-PCR, performed by Quintiles/Expression Analysis, Durham, NC)89. Standard TaqManTM Assays (Applied Biosystems/ThermoFisher Scientific, Foster City, CA) were used to assess the expression of 93 genes selected based on their selectivity and sensitivity to important hepatic receptors known to be modulated by environmental chemicals; importance in human hepatocyte functionality; and hepatotoxicity. […]

Row | SMILES | outcome | AC50
1 | OCCCBr | inactive | –
2 | O=Cc1ccco1 | inactive | –
3 | CC(C)(C)C(O)(CCc1ccc(Cl)cc1)Cn1cncn1 (stereo not given) | – | 88.7 µM (active)
4 | Cc1ccc([N+](=O)[O-])cc1 | inactive | –
5 | CCOc1cccc(C2(N3CCN(c4ccccc4)CC3)CCC(C)CC2)c1 (stereo not given) | inactive | –
6 | [As]#[In] | inactive | –
7 | CS(=O)(=O)NC(=O)c1cc(Oc2ccc(C(F)(F)F)cc2Cl)ccc1[N+](=O)[O-] | inactive | –
8 | O=[N+]([O-])c1ccc(Oc2ccc(Cl)cc2Cl)cc1 | inactive | –
9 | Cc1cccc(N)c1N | inactive | –
10 | ClC1=C(Cl)C2(Cl)C3C(Cl)C=CC3C1(Cl)C2(Cl)Cl (stereo not given) | inactive | –
11 | O=C(O)C1C2CCC(O2)C1C(=O)O (stereo not given) | – | 35.8 µM (active)
12 | O=[N+]([O-])C(Br)(CO)CO | inactive | –
13 | N#CC(Br)(Br)C(N)=O | inactive | –
14 | Clc1ccc(C(c2ccc(Cl)cc2)C(Cl)(Cl)Cl)cc1 | inactive | –
15 | CN(C)[C@@H]1C(=O)C(C(N)=O)=C(O)[C@@]2(O)C(=O)C3=C(O)c4c(O)cccc4[C@@](C)(O)[C@H]3C[C@@H]12 | inactive | –
16 | CCCCOC(=O)c1ccccc1C(=O)OCc1ccccc1 | inactive | –
17 | C[C@]12C=CC3=C4CCC(=O)C=C4CC[C@H]3[C@@H]1CC[C@@H]2O | inactive | –
18 | CC(O)CCO (stereo not given) | inactive | –
19 | N#CC(Br)Br | inactive | –
20 | [Cl-].[Cl-].[Hg+2] | inactive | –

Row | SMILES | outcome | AC50
21 | CC(C)(C)OOC(C)(C)CCC(C)(C)OOC(C)(C)C | inactive | –
22 | [O-][Cl+]O | inactive | –
23 | COC(=O)Nc1nc2ccccc2[nH]1 | inactive | –
24 | c1ccc2c(c1)oc1ccccc12 | inactive | –
25 | COC(=O)c1ccccc1N | inactive | –
26 | CN(C)c1ccc(C(=O)c2ccc(N(C)C)cc2)cc1 | inactive | –
27 | CN(C)C(=O)Nc1ccc(Cl)cc1 | inactive | –
28 | Nc1ccc(N=Nc2ccccc2)cc1 | – | 11.2 µM (active)
29 | Brc1ccc(Oc2ccccc2)cc1 | inactive | –
30 | Nc1ccc(Cl)cc1N | – | 11.4 µM (active)
31 | O=P(OCCCl)(OCCCl)OCCCl | inactive | –
32 | Cn1cc(-c2ccccc2)c(=O)c(-c2cccc(C(F)(F)F)c2)c1 | – | 63.8 µM (active)
33 | COP(=S)(OC)SCN1C(=O)c2ccccc2C1=O | inactive | –
34 | C[N+](C)(C)CC1CO1 (stereo not given) | inactive | –
35 | Oc1ccc2ccc3cccc4ccc1c2c34 | inactive | –
36 | CC(C)(C)OOC(=O)c1ccccc1 | inactive | –
37 | Nc1ccc([N+](=O)[O-])cc1 | inactive | –
38 | CCCSC(=O)N(CCC)CCC | inactive | –
39 | C=CCc1ccc2c(c1)OCO2 | inactive | –
40 | Cc1ccc(N)cc1 | inactive | –
